In the supplement of paper PMC3334620:
The full ranking holds about 33,000 sequences; the median of “E-score (-0.5 to 0.5)” is about -0.032, and the highest 2% start at about 0.36. The full list was thinned out, with the highest values kept by preference.

target: T1, Sko1 (UniProt Q02100); assay: PBM E-score (8-mer binding enrichment) (E-score (-0.5 to 0.5)); higher = stronger / more preferred TF binding; details: protein concentration: 200 nM; construct: GST-full length
T1 sequence: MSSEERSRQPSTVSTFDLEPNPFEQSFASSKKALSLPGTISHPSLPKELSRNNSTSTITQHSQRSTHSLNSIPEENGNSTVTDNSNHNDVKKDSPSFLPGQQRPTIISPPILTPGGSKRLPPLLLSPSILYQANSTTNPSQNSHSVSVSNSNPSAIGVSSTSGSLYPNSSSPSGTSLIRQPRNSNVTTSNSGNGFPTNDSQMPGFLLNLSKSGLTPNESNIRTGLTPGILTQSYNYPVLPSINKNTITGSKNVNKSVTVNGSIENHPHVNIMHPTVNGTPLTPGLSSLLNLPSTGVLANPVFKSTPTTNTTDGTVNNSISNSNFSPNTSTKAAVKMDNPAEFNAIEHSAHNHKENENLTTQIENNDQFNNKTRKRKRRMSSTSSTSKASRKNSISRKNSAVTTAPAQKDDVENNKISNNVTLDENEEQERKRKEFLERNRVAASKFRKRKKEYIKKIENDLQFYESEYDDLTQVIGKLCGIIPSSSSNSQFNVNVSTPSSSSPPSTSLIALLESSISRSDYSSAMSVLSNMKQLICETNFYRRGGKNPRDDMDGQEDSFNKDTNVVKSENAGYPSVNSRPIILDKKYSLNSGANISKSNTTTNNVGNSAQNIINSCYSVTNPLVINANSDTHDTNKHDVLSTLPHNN
Protocol: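 Universal 'all 10-mer' protein binding microarrays (Agilent AMADID 015681) probed with GST-tagged S. cerevisiae TFs (full-length or DBD) made by in vitro transcription/translation (PURExpress), about 100-200 nM. Bound TF was detected with fluorescent anti-GST. Each ungapped 8-mer (which stands for itself and its reverse complement) is scored by the PBM enrichment score (E-score), a modified Wilcoxon-Mann-Whitney statistic from -0.5 to +0.5, computed with the Universal PBM Analysis Suite. Scale: above 0.35 generally sequence-specific binding.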

Sequence	PBM E-score
ATAATACG	0.376
GAAGTTGC	-0.0684
AAGTAAGT	0.0641
ACCGCCTC	-0.312
CGACGTAA	0.472
CCCTACCA	-0.0655
CGAAACTC	-0.0389
CATCGAGA	0.0586
CACATACG	0.276
AAAACGTT	0.207
AAATGACG	0.481
ATGTGACA	0.169
AGCTTGCA	0.0429
CAAGAAGA	-0.0303
AAGTACGA	0.201
ATCACATA	0.3
CCTACCGA	-0.168
GATCATAC	0.14
ACGCAACA	0.388
ATTCGTAA	0.433
ACCTGTAT	-0.105
GTGTCGTA	0.312
AAACGTAC	0.37
CATACGTA	0.485
GATGCGTA	0.272
AGGCGTCA	0.256

Sequence	PBM E-score
CACTGATG	0.0771
CGGTTCTC	-0.0999
ATACGTCC	0.369
GCTCGTGA	-0.116
CGTTTTGC	0.177
CACGTGCA	0.329
CTCATTGA	-0.0333
AAGCACGT	0.389
GAAAAAAC	0.201
AAAGGTGA	-0.09
GCACGCAA	0.252
ACCACGGA	-0.247
TCCGTAAA	-0.0256
CCCAGCGC	-0.229
ACGAGATA	0.207
AACGTCGT	0.247
CGTCAGGA	0.39
AGCACGAG	-0.0498
ACACGTTG	0.188
AAGATGAC	0.337
GCAACGTA	0.399
CCGCGTCG	-0.127
ATCACGCC	0.0558
TCAAACGA	0.102
CACTGACG	0.424
AACCACGT	0.371

Sequence	PBM E-score
ACGTCACT	0.489
CGTATTTA	0.419
CATTGACC	0.114
GCGCAACC	-0.162
ATAATAGG	0.114
ACGTCCAT	0.39
AACGTCTG	0.239
ACGTTTTG	0.393
CTATCATC	0.0137
CAGCAGGC	-0.22
CGGTAGCC	0.0295
GATCAAAA	0.0898
AGGAGCCA	-0.258
AGGTGTTC	-0.0318
AATTACCA	0.151
AACGTATA	0.406
ACGTCCAA	0.288
CTCGGATC	-0.0845
GTACGTGA	0.416
CAAATTAG	0.104
CCGACCGG	-0.294
ACACGTGG	0.356
CGGGATAA	0.0877
CAGTAAGA	0.0474
ATACGAAA	0.346
ACGTACCT	0.377

Sequence	PBM E-score
AACGCAAA	0.175
CCGCCATA	-0.182
AAACACGC	0.316
AGGTGGTG	-0.0259
TGAATGAA	0.197
GGTAGCCA	-0.238
CCTACGGA	-0.182
CACGTGTA	0.399
AGTAACAG	-0.0766
AAAATTCC	-0.152
CCCACGTA	0.39
CATACCCA	0.108
TCCCAAGA	-0.166
CCGTATAG	-0.115
ACATCAAG	0.242
CTTCTCTA	-0.284
CCGTTTAA	-0.0451
GTCATAAA	0.364
AACTTTAG	0.247
GGTCATCA	0.207
ATCGTCAG	0.263
CGTCGCCA	0.0172
ACCCACGA	-0.0425
CCTCGTCA	0.381
CTCACGCA	0.28
ATAAGACG	0.115

Sequence	PBM E-score
ACGTTTGG	0.296
GTTACTGA	0.173
GTTACGAA	0.378
GAACGTCC	0.117
ATAAGGAG	-0.159
AGTATACA	0.0979
GGTTTGAC	0.0235
ACATCATA	0.425
ACTACGGA	-0.036
ACCACGTA	0.441
CCACACTC	0.00961
TACGTAGA	0.452
ACCTGAGC	0.0188
ATCACGTC	0.42
AATTGCGT	0.448
GTCTGCCA	-0.00797
CTGACATA	0.266
CGTGAATC	0.13
ACCAATGG	-0.28
AAGTGATC	0.112
ACCCATAA	-0.118
AATCATAC	0.253
AAAACGCC	0.0157
CGATTGGA	-0.0798
CACGTTAA	0.244
CTTCCTTC	-0.284

Sequence	PBM E-score
CACGTGTC	0.357
GACGTGGA	0.23
CGAACGTC	0.238
TCCGTAGA	-0.15
ACGTGCCG	0.243
AATCGTCC	0.0937
CCGTAAAG	0.0256
ACATTCTA	0.293
AGTGCTGG	-0.111
GCGGCATA	0.0318
AGAACGTA	0.366
CCACGTCG	0.168
TACACGTA	0.453
ACGTGCGG	0.308
CTGACGGA	0.0532
CCTAACGC	0.0788
AAGTAAAG	-0.152
TGACAGAA	0.141
ACCACAAA	0.0563
GTGTCAGA	-0.06
ACACGTAG	0.433
ATGCCCGG	-0.334
CGTACGCC	0.218
ACGTAAGT	0.465
GCGGTTAA	-0.186
CAAACGCA	0.0771

Sequence	PBM E-score
CTGGTTAC	-0.00958
ACGCAAGG	0.316
AACGTCCT	0.0619
AGTATACG	0.267
GGATTCAC	-0.215
CCGCAATA	0.0923
CTAATGAC	0.299
AAACGTCG	0.238
AGTGATGA	0.21
CCCACGCC	-0.127
CGTCGTTA	0.153
ACGTGGAA	0.311
ACGTACTC	0.432
CGTTTACA	0.138
ACCGTAAA	0.206
ACGTACCG	0.372
AGTACGTA	0.474
ACCAAGGC	-0.197
CGTCAAAC	0.253
ACTCTCTG	-0.135
ATAGCCTA	-0.0632
CCGACGAA	0.144
ACGTAACG	0.469
GCAGATGA	-0.0175
CACTGGGC	-0.304
GGATCACC	-0.181

Sequence	PBM E-score
CGTCAAAA	0.36
GGATGAAA	0.033
CACGCAAC	0.379
GGCGGACC	-0.321
AAGTAACG	0.0665
AAGTAAGC	0.0436
CATGACGG	0.326
CAGATGAC	0.37
GGTAACCA	-0.101
GAGCAGGA	-0.112
AACGTACG	0.398
ATACGCAG	0.296
AACGTGAA	0.14
CTAGAAGA	0.0318
AATCTCAC	-0.0325
GACGTAAC	0.467
AACCCAAG	-0.00525
GACTCACC	-0.118
ACGCGTGA	0.32
TGTCACAA	0.133
AACTCTCA	0.0877
AAATGTCG	0.159
TCAAGTGA	0.087
AAAGGCCA	-0.118
CGTTAATC	0.168
GCATCATA	0.366

Sequence	PBM E-score
AGTATTAC	0.331
CACGTAAA	0.437
CAGCGTCA	0.269
TAATTCGA	0.198
CTTGAAGA	-0.132
CTGGTGGA	-0.185
CACGCTTA	0.116
ACGCAATA	0.45
CAGAACTC	-0.0896
GCGACGTA	0.413
AGCGAACC	0.0124
GGCAGCAC	-0.103
CGTCGTCC	-0.0443
CGTAACAC	0.374
AAATGATT	0.263
AAGCGTAG	-0.0528
GCAAACCA	-0.0509
CAATGACA	0.229
ACGTGCAA	0.35
TCATTTCA	0.181
